Drawing on PubChem BioAssay (NCATS), this text covers Potency, outcome and activity change, negative = inhibition for 40 compounds.

Inconclusive results are not listed. A call without a number means that no potency is given here. A number with no mark means an inactive call. The source made the active and inactive calls. The call rests on the fitted dose curve; in most records, active means well fitted inhibition curve with a large enough effect; inconclusive means small, poorly fitted or top-dose-only effect; inactive means no such curve, though single readings can be large or run the other way.

Sequence of Rap guanine nucleotide exchange factor 3 (Homo sapiens) (O95398 whole entry, looked up): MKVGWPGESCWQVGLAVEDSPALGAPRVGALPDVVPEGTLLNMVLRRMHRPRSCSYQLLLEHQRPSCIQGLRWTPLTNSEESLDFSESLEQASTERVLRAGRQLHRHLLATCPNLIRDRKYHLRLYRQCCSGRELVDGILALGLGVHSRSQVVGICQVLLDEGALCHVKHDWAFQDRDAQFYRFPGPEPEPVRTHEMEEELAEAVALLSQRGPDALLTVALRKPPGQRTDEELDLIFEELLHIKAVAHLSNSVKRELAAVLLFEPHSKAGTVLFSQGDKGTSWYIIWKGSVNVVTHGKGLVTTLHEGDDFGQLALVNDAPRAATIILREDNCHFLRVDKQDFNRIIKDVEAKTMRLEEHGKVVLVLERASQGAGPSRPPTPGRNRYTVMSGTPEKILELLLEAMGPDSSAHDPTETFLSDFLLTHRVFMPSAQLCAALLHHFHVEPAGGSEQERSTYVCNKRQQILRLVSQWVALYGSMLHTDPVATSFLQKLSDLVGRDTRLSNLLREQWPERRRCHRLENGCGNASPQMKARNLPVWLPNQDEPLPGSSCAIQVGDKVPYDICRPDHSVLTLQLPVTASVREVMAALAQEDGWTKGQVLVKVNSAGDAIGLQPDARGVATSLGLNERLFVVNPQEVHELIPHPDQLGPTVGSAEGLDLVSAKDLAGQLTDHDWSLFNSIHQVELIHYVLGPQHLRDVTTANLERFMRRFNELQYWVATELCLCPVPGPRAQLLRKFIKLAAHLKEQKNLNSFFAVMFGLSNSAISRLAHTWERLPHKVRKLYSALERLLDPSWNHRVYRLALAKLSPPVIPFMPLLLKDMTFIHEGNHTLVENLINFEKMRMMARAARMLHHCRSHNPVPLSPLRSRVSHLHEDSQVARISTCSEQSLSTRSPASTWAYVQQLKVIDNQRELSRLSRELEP

In the first test the target is Rap guanine nucleotide exchange factor 4 (Homo sapiens) (UniProt Q8WZA2). The test is described as follows: Confirmatory qHTS for antagonist of cAMP-regulated guanine nucleotide exchange factor 4 (EPAC2) (AID 1645885). Further: nearly all actives have a fitted effect of over 25% in size. Further: potency means the concentration at half of the fitted maximal effect. The following applies: EPAC2 Rap1B-BODIPY-GDP exchange fluorescence, biochemical; series mostly up to 12.7 µM.
Sequence of Rap guanine nucleotide exchange factor 4 (Homo sapiens) (Q8WZA2 whole entry, looked up): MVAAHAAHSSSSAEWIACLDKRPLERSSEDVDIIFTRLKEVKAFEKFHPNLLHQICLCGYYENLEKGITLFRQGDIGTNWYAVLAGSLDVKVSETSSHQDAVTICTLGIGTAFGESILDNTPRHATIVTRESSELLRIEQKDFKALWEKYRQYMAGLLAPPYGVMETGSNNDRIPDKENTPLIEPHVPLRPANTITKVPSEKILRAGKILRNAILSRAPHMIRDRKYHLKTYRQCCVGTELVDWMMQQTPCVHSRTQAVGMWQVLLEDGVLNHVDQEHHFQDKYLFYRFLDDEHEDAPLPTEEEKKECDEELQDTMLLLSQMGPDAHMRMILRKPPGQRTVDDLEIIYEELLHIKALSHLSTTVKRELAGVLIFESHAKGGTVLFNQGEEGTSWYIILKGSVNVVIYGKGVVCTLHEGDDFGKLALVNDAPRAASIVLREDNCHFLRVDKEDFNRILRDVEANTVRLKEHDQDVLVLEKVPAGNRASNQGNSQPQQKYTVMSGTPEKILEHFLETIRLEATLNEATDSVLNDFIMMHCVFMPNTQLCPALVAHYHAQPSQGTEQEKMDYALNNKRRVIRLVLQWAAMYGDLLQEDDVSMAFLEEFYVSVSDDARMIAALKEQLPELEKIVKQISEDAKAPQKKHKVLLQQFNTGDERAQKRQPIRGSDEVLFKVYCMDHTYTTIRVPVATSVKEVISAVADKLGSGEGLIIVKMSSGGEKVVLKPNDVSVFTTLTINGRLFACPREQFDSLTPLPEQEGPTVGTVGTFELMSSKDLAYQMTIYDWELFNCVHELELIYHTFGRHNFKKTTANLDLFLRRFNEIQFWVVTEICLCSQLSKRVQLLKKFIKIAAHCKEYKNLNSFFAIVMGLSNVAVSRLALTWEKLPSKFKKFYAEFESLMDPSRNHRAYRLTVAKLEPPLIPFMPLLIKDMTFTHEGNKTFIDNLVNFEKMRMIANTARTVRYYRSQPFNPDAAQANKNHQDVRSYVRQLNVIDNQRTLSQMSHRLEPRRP
As for `Cc1ccc(C(C)C)c(OCC(=O)NCC2(N3CCOCC3)CCCCC2)c1`, the Potency result was “inactive”.

As to `CCCC1=C(C(=O)OCC)C(c2ccco2)C(C#N)=C(N)O1` (stereo not given), the Potency entry was “inactive”.

Consider `CCc1ccccc1OCC(=O)NCC1COc2ccccc2O1` (stereo not given), for which the Potency result is “inactive”.

Turning to `COc1cc(OC)cc(C(=O)Nc2ccc(NC(=O)c3ccco3)c(Cl)c2)c1`, the Potency entry is “inactive”.

For the compound `COc1ccccc1[C@]1(C)ON(c2ccccc2C(F)(F)F)C1=O`, the Potency entry is “inactive”.

Turning to `CCCOc1ccc(/C=C2/C(=O)ON=C2C)cc1Cl`, the Potency entry is “inactive”.

As to `Oc1ccc(-c2nc(-c3ccc(O)c(O)c3)cs2)cc1`, the Potency result is “inactive”.

For `O=C(NC1CCCCC1)C(c1ccc(-c2ccccc2)cc1)n1c(=O)c(-c2ccco2)nc2ccccc21` (stereo not given), the Potency entry was “inactive”.

Consider `COC(=O)CC1(C(=O)OC)Oc2ccc(Br)cc2C(=O)N1c1cccc(Cl)c1Cl` (stereo not given), for which the Potency was 1.69 µM (active).

As for `Cc1ccn2c(=O)nc(SCC(=O)Nc3ccc4c(c3)OCO4)nc2c1`, the Potency entry was “inactive”.

In the case of `CCOc1ccccc1NC(=O)CN1C(=O)COc2ccc(S(=O)(=O)NC3CCCC3)cc21`, the outcome is “inactive [at 12.7 µM]”.

For the compound `Cc1cccc([C@H]2[C@@H]3C=CCC[C@@H]3C(=O)N2Cc2ccccc2)c1`, the Potency was 42.6 µM (active).

On to `C=CCOC(=O)C1=C(C)NC(C)=C(C(=O)OCC=C)C1c1ccco1`, for which the Potency entry was “inactive”.

For `O=C(N/N=C/c1c(O)ccc2ccccc12)c1[nH]ncc1Br`, the Potency result was “inactive”.

For `O=[N+]([O-])c1cc(Br)ccc1NS(=O)(=O)c1ccccc1`, the Potency result was “inactive”.

For the compound `Clc1ccc(C(c2ccccc2)c2c[nH]c3ccccc23)s1` (stereo not given), the Potency entry is “inactive”.

`CC(C)CCn1c(Oc2ccccc2Cl)nc2c1c(=O)n(C)c(=O)n2C`: the Potency result is “inactive”.

In the case of `O=C1CS(=O)(=O)N(Cc2cccc(F)c2)c2ccc(Br)cc21`, the Potency result is “inactive”.

For the compound `O=C1C(Cl)=C(NCCc2ccccc2)C(=O)c2ccccc21`, the Potency entry was “inactive”.

`Cc1ccc(C(=O)c2cn(Cc3cccc(F)c3)c3nc(C)ccc3c2=O)cc1`: the Potency result is “inactive”.

In the case of `Cc1cc(CSc2ccc(Cl)cc2)ccc1N`, the Potency result is “inactive”.

Take `CN1CCN(c2cc(N3CCN(C(=O)c4ccco4)CC3)c3c4c(onc24)-c2ccccc2C3=O)CC1`: the Potency entry is “inactive”.

On to `Cc1cccn2c(=O)c3cc(C#N)c(=NC(=O)c4ccccc4)n(Cc4ccco4)c3nc12`, for which the Potency result was “inactive”.

Consider `Cc1ccc(-n2nc3ccc(NC(=O)/C=C/c4ccco4)cc3n2)cc1C`, for which the Potency result is “inactive”.

Consider `COc1ccc(OC)c(CNC(=O)CCCc2cn(C)c3ccccc23)c1`, for which the Potency entry is “inactive”.

For `Cc1ccc(NC(=O)CN2C(=O)S/C(=C\c3cccn3-c3cccc(C(=O)O)c3)C2=O)cc1C`, the Potency is 0.019 µM (active).

With `Cc1nnc(SCC(=O)NCc2ccccc2F)c2nn(-c3ccc(Cl)cc3)c(C)c12`, the Potency result is “inactive”.

Take `COc1ccccc1Nc1cc2cc(Br)ccc2c(=O)[nH]1`: the Potency entry was “inactive”.

Consider `CCC(CO)n1c(SCc2cc([N+](=O)[O-])cc3c2OCOC3)nc2ccccc2c1=O` (stereo not given), for which the Potency result is “inactive”.

Turning to `COc1ccc(OCc2nc3ccccc3n2C(C)c2ccccc2)cc1` (stereo not given), the Potency result was “inactive”.

Take `O=C(NCCCN1CCOCC1)c1ccc2c(c1)N(Cc1cccc(Cl)c1)C(=O)c1ccccc1S2`: the Potency entry is “inactive”.

For the compound `OCCCNc1ncnc2oc(-c3ccccc3)c(-c3ccccc3)c12`, the Potency entry is “inactive”.

Take `COc1ccc(OC)c(Nc2cc3ccccc3c(=O)[nH]2)c1`: the Potency result was “inactive”.

As to `O=C(CSc1nnc(-c2cnccn2)n1Cc1ccco1)c1ccc(Cl)cc1`, the Potency entry is “inactive”.

As to `CCCS(=O)(=O)c1c(S(=O)(=O)CCC)c2cnccn2c1C(=O)c1ccc(CC)cc1`, the Potency entry is “inactive”.

With `Cc1ccc(N(Cc2ccc([N+](=O)[O-])cc2)C(=O)c2ccco2)cc1`, the Potency is 15.1 µM (active).

Regarding `CC(=O)C(=Cc1ccc(Cl)cc1)C(=O)c1ccccc1`, the Potency entry was “inactive”.

Consider `O=C(Nc1cccc(S(=O)(=O)NC2=NCCCCC2)c1)c1cc(-c2ccc(Cl)cc2)nc2ccccc12`, for which the Potency result is “inactive”.

Turning to `O=C(NNC(=O)c1ccccc1F)c1cccc(-n2cccc2)c1`, the Potency result is “inactive”.

`O=S(=O)(NCC(c1cccnc1)N1CCN(c2ccccc2F)CC1)c1cccs1` (stereo not given): the Potency entry is “inactive”.

A further test concerns the target Rap guanine nucleotide exchange factor 3 (Homo sapiens) (UniProt O95398). The test is described as follows: Counterscreen qHTS for antagonist of cAMP-regulated guanine nucleotide exchange factor 3 (EPAC1) (AID 1645888).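 Further: fluorescence loss as bound BODIPY-GDP is released from Rap1B.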 The following applies: Rap1B-BODIPY-GDP nucleotide exchange, fluorescence; series mostly up to 154 µM. The method, boiled down: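 Rap1B–BODIPY-GDP (250 nM) with 50 uM GDP; compounds pin-transferred to 9.74 nM–152 uM final (activator) or from 7.32 nM upwards (inhibitor). Fluorescence Ex/Em 480/540 nm read at 5 and 30 min, then after adding cAMP or buffer, at room temperature.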
For the compound `Cc1ccc(C(C)C)c(OCC(=O)NCC2(N3CCOCC3)CCCCC2)c1`, the Potency entry is “inactive”.

In the case of `CCCC1=C(C(=O)OCC)C(c2ccco2)C(C#N)=C(N)O1` (stereo not given), the activity change, negative = inhibition was -11% [at 30.8 µM].

Turning to `CCc1ccccc1OCC(=O)NCC1COc2ccccc2O1` (stereo not given), the Potency result was “inactive”.

Take `COc1cc(OC)cc(C(=O)Nc2ccc(NC(=O)c3ccco3)c(Cl)c2)c1`: the Potency entry is “inactive”.

In the case of `COc1ccccc1[C@]1(C)ON(c2ccccc2C(F)(F)F)C1=O`, the Potency result is “inactive”.

Regarding `CCCOc1ccc(/C=C2/C(=O)ON=C2C)cc1Cl`, the Potency entry is “inactive”.

As for `Oc1ccc(-c2nc(-c3ccc(O)c(O)c3)cs2)cc1`, the Potency result was “inactive”.

On to `O=C(NC1CCCCC1)C(c1ccc(-c2ccccc2)cc1)n1c(=O)c(-c2ccco2)nc2ccccc21` (stereo not given), for which the Potency entry is “inactive”.

For `COC(=O)CC1(C(=O)OC)Oc2ccc(Br)cc2C(=O)N1c1cccc(Cl)c1Cl` (stereo not given), the Potency entry was “inactive”.

Turning to `Cc1ccn2c(=O)nc(SCC(=O)Nc3ccc4c(c3)OCO4)nc2c1`, the Potency entry was “inactive”.

With `CCOc1ccccc1NC(=O)CN1C(=O)COc2ccc(S(=O)(=O)NC3CCCC3)cc21`, the Potency result is “inactive”.

For the compound `Cc1cccc([C@H]2[C@@H]3C=CCC[C@@H]3C(=O)N2Cc2ccccc2)c1`, the Potency entry is “inactive”.

For the compound `C=CCOC(=O)C1=C(C)NC(C)=C(C(=O)OCC=C)C1c1ccco1`, the activity change, negative = inhibition was -5.56% [at 30.8 µM].

For `O=C(N/N=C/c1c(O)ccc2ccccc12)c1[nH]ncc1Br`, the Potency result is “inactive”.

Regarding `O=[N+]([O-])c1cc(Br)ccc1NS(=O)(=O)c1ccccc1`, the activity change, negative = inhibition is -16.7% [at 30.8 µM].

Regarding `Clc1ccc(C(c2ccccc2)c2c[nH]c3ccccc23)s1` (stereo not given), the Potency entry is “inactive”.

Take `CC(C)CCn1c(Oc2ccccc2Cl)nc2c1c(=O)n(C)c(=O)n2C`: the Potency entry is “inactive”.

Turning to `O=C1CS(=O)(=O)N(Cc2cccc(F)c2)c2ccc(Br)cc21`, the Potency entry is “inactive”.

On to `O=C1C(Cl)=C(NCCc2ccccc2)C(=O)c2ccccc21`, for which the Potency result is “inactive”.

As to `Cc1ccc(C(=O)c2cn(Cc3cccc(F)c3)c3nc(C)ccc3c2=O)cc1`, the Potency entry is “inactive”.

As to `Cc1cc(CSc2ccc(Cl)cc2)ccc1N`, the Potency result is “inactive”.

For `CN1CCN(c2cc(N3CCN(C(=O)c4ccco4)CC3)c3c4c(onc24)-c2ccccc2C3=O)CC1`, the Potency entry was “inactive”.

As for `Cc1cccn2c(=O)c3cc(C#N)c(=NC(=O)c4ccccc4)n(Cc4ccco4)c3nc12`, the activity change, negative = inhibition is 15.9% [at 30.8 µM].

Turning to `Cc1ccc(-n2nc3ccc(NC(=O)/C=C/c4ccco4)cc3n2)cc1C`, the Potency result is “inactive”.

As for `COc1ccc(OC)c(CNC(=O)CCCc2cn(C)c3ccccc23)c1`, the Potency result is “inactive”.

Consider `Cc1ccc(NC(=O)CN2C(=O)S/C(=C\c3cccn3-c3cccc(C(=O)O)c3)C2=O)cc1C`, for which the activity change, negative = inhibition is -10.4% [at 30.8 µM].

As for `Cc1nnc(SCC(=O)NCc2ccccc2F)c2nn(-c3ccc(Cl)cc3)c(C)c12`, the Potency entry was “inactive”.

With `COc1ccccc1Nc1cc2cc(Br)ccc2c(=O)[nH]1`, the Potency entry is “inactive”.

In the case of `CCC(CO)n1c(SCc2cc([N+](=O)[O-])cc3c2OCOC3)nc2ccccc2c1=O` (stereo not given), the activity change, negative = inhibition was 19.8% [at 30.8 µM].

Turning to `COc1ccc(OCc2nc3ccccc3n2C(C)c2ccccc2)cc1` (stereo not given), the Potency entry was “inactive”.

Take `O=C(NCCCN1CCOCC1)c1ccc2c(c1)N(Cc1cccc(Cl)c1)C(=O)c1ccccc1S2`: the Potency entry is “inactive”.

Take `OCCCNc1ncnc2oc(-c3ccccc3)c(-c3ccccc3)c12`: the activity change, negative = inhibition is -6.04% [at 30.8 µM].

For the compound `COc1ccc(OC)c(Nc2cc3ccccc3c(=O)[nH]2)c1`, the Potency entry is “inactive”.

Take `O=C(CSc1nnc(-c2cnccn2)n1Cc1ccco1)c1ccc(Cl)cc1`: the Potency entry was “inactive”.

Take `CCCS(=O)(=O)c1c(S(=O)(=O)CCC)c2cnccn2c1C(=O)c1ccc(CC)cc1`: the activity change, negative = inhibition is -2.89% [at 30.8 µM].

As to `Cc1ccc(N(Cc2ccc([N+](=O)[O-])cc2)C(=O)c2ccco2)cc1`, the Potency result is “inactive”.

In the case of `CC(=O)C(=Cc1ccc(Cl)cc1)C(=O)c1ccccc1`, the Potency result was “inactive”.

For the compound `O=C(Nc1cccc(S(=O)(=O)NC2=NCCCCC2)c1)c1cc(-c2ccc(Cl)cc2)nc2ccccc12`, the Potency entry was “inactive”.

In the case of `O=C(NNC(=O)c1ccccc1F)c1cccc(-n2cccc2)c1`, the Potency entry was “inactive”.

Consider `O=S(=O)(NCC(c1cccnc1)N1CCN(c2ccccc2F)CC1)c1cccs1` (stereo not given), for which the activity change, negative = inhibition was -13.6% [at 30.8 µM].
